From PubChem BioAssay
In the library only some 1.9% were active in any assay of this set; here they are far more common.
FPR ligand – human FPR ligand, with FPRL1 counter-screen; P21462; FPR-expressing cells, fluorescent ligand binding, flow cytometry; inhibition, % (concentration not given with the values); 24,000 tested, 0.74% active
Target sequence (P21462 whole entry, looked up): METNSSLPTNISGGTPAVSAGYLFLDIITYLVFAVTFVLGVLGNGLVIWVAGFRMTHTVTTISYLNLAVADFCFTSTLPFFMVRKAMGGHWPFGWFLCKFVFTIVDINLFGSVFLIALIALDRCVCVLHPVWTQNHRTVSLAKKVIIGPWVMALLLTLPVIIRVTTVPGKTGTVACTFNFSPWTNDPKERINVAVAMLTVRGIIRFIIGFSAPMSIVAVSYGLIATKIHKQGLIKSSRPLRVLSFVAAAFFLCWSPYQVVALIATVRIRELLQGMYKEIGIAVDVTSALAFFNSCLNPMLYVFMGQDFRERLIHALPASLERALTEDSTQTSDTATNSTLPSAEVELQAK
VLA-4 agonist – allosterically activates the human VLA-4 integrin. P13612. Jurkat cells, LDV-FITC binding, flow cytometry. activation, % at 10 µM (by protocol). 24,000 tested, under 10 active;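 active = fluorescent ligand binding to cells raised by more than 40% of the manganese-induced maximum; inconclusive = compound's own fluorescence above 85% of the ligand control signal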
Jurkat autofluor – compound fluoresces in Jurkat cells, VLA-4 screen interference; AID 576; compound autofluorescence, flow cytometry; hits give high values; 1 = vehicle-only cell background; 24,000 tested, 0.61% active; fluorescence ratio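 (tested at 10 µM compound in the well)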;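 active = fluorescence ratio above 2.44, which is 1 plus 3 SD of all ratios; inconclusive = signal too bright to measure linearly, ratio around 10 or more; inactive = fluorescence ratio below 2.44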;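 also: green fluorescence of cells measured with 488 nm excitation and 530 nm emission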
FPRL1 binder – ligands of human FPRL1, also counter-screen for FPR ligands; FPRL1-expressing cells, fluorescent ligand binding inhibition, flow cytometry; inhibition, % (concentration not given with the values); 24,000 tested, 0.3% active; AID 441
VLA-4 antagonist – inhibition of LDV-FITC ligand binding to human VLA-4 integrin. inhibition, % at 10 µM (by protocol). Jurkat cells, LDV-FITC binding with Mn2+, flow cytometry; 100% = Mn2+-driven binding gain fully reversed. AID 529. P13612. 24,000 tested, 0.2% active;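 active = inhibition above 50%; inconclusive = compound itself fluorescent, judged against control cell fluorescence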
Prostate diff – activators of LNCaP prostate cell differentiation | side scatter shift, % at 10 µM | flow cytometry side scatter, 4 d | 24,000 tested, 0.56% active;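 active = side scatter shift above 30%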;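 also: androgen-responsive LNCaP prostate cancer cells in charcoal-stripped serum medium; higher shift means more granular cells and more differentiation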
Of the large screens only hits and unclear results are named; the others gave an inactive call. Rule as the data show it, unless noted: active = inhibition above about 30%; inconclusive = no clear call, values can overlap the other calls; inactive = below that.

COc1ccc(/C(O)=C2/C(=O)C(=O)N(CCN3CCOCC3)C2c2ccc(C)cc2)cc1 (stereo unspecified)	FPRL1 binder 31 (no result: VLA-4 agonist, Jurkat autofluor, VLA-4 antagonist, Prostate diff)
Cc1cc(N2CCN(C)CC2)nc2ccc(NC(=O)c3ccc4c(c3)OCO4)cc12	Prostate diff 57
O=C1c2ccccc2-c2nc3ncnn3c(-c3ccccc3)c21	Prostate diff 40
O=S(=O)(c1ccc(OCC(O)CN2CCc3ccccc3C2)cc1)N1CCOCC1 (stereo unspecified)	none
COc1cccc2c1C(=O)c1c(O)c3c(c(O)c1C2=O)C[C@@](O)(C(C)=O)C[C@@H]3O[C@H]1C[C@H](N)[C@H](O)[C@H](C)O1	VLA-4 agonist inconclusive, Jurkat autofluor inconclusive, FPRL1 binder 32, VLA-4 antagonist inconclusive
Cn1c(N)c(C(=O)NCc2ccccc2)sc1=S	VLA-4 agonist inconclusive, Jurkat autofluor 4.1, VLA-4 antagonist inconclusive
CCOC(=O)N1CCC(Nc2nc3ccccc3n3nnnc23)CC1	VLA-4 agonist inconclusive, Jurkat autofluor 8, VLA-4 antagonist inconclusive
Cn1nc(-c2ccc(Cl)cc2)c2cc(C(=O)NCC3CCCO3)sc21 (stereo unspecified)	VLA-4 agonist inconclusive, VLA-4 antagonist inconclusive
CCOCCCNC(=O)c1cn(C)c(=O)c2cc(OC)c(OC)cc12	VLA-4 agonist inconclusive, VLA-4 antagonist inconclusive
CCCC(=O)c1cc2ccccc2oc1=O	none
COc1cccc(N2CCN(Cc3nc(N)nc(Nc4ccccc4OC)n3)CC2)c1	none
O=C(COC(=O)C1CC1)c1c[nH]c2ccccc12	none
CCN(CC)CCCNC(=O)c1cc(-c2ccc(Cl)c(Cl)c2)on1	Prostate diff 48
CC1(C2(O)CC(c3ccccc3)ON2)CCCCC1 (stereo unspecified)	none
CCOc1ccccc1NC(=O)CCC(=O)Nc1ccc2nc(N3CCN(C)CC3)cc(C)c2c1	none
Cc1ccc(CNc2nc3ccccc3n3nnnc23)cc1	VLA-4 agonist inconclusive, Jurkat autofluor inconclusive, VLA-4 antagonist inconclusive, Prostate diff 35
Cc1cc(NC(=O)CSc2nnc(Cn3c(=O)sc4ccccc43)n2-c2ccccc2C)no1	FPR ligand 36
N#CC1=C(N)OC2=C(CCC/C2=C/c2ccoc2)C1c1ccoc1 (stereo unspecified)	Jurkat autofluor 2.5
COc1ccc(OC)c(NS(=O)(=O)Cc2ccccc2)c1	none
Cc1cccc2cc(C#N)c(SCCN3CCCCC3)nc12	Prostate diff 40
CC1CCN(c2nc(-c3ccccc3)c(C#N)c(=O)[nH]2)CC1	FPR ligand 35
N#Cc1c(C(F)(F)F)cc(-c2ccccc2)nc1SCc1nc(N)nc(N2CCOCC2)n1	FPR ligand inconclusive, VLA-4 agonist inconclusive, Jurkat autofluor 8.7, FPRL1 binder 47, VLA-4 antagonist inconclusive
c1ccc(CC2CCN(c3nc4ccccc4n4nnnc34)CC2)cc1	none
Cc1[nH]n2c(=O)c3c(nc2c1-c1cccc2ccccc12)CCC3	FPR ligand 48 (no result: VLA-4 agonist, Jurkat autofluor, VLA-4 antagonist, Prostate diff)
N#CC1=C(N)SC(N)=C(C#N)C1c1ccc(C(F)(F)F)cc1	none
COc1ccc(Nc2nc(N)nc(CN3CCC(Cc4ccccc4)CC3)n2)cc1	Prostate diff 49
O=C(CCn1c(=S)[nH]c2cc3c(cc2c1=O)OCO3)N1CCN(C2CCCCC2)CC1	none
O=C(Cc1ccc(F)cc1)Nc1c2c(nn1-c1cccc(Cl)c1)CS(=O)C2 (stereo unspecified)	none
N#CC1=C(N)Oc2cc(Nc3ccccc3)ccc2C1c1ccncc1 (stereo unspecified)	none (no result: VLA-4 agonist, Jurkat autofluor, VLA-4 antagonist, Prostate diff)
O=S(=O)(Nc1ccc2c(c1)OCO2)c1ccc(Br)s1	none
CCCc1[nH]nc2c1C(c1cccc(OC(=O)c3ccco3)c1)C(C#N)=C(N)O2 (stereo unspecified)	none
O=c1cc(N2CCN(c3ccc(F)cc3)CC2)[nH]c(=O)n1C1CCCCC1	Prostate diff 34
COc1ccc(Nc2nc(N3CCCC3)c3ccccc3n2)cc1	Prostate diff 50
Cc1n[nH]c(C)c1S(=O)(=O)N(CC(=O)NC1CCCC1)c1ccc(C(C)C)cc1	none
CN(C)c1ccc(C2C=C(c3ccc(Cl)cc3OC(F)F)Nc3ncnn32)cc1 (stereo unspecified)	VLA-4 agonist inconclusive, Jurkat autofluor 2.8, VLA-4 antagonist inconclusive
COC(=O)Cn1c2c(c3cc(C)ccc31)CCCC2	none
CCC(=O)N1CCNC(=O)C1CC(=O)Nc1ccc(C)c(Cl)c1 (stereo unspecified)	VLA-4 antagonist 52
Cc1cc(N2CCN(C)CC2)nc2ccc(NC(=O)c3ccc(Br)o3)cc12	VLA-4 agonist inconclusive, VLA-4 antagonist inconclusive, Prostate diff 35
